Test in all cases: DAPPL (digital affinity profiling via proximity ligation, sequencing); 10 mM Tris-HCl pH 7.5, 50 mM NaCl, 1 mM DTT, 4% glycerol, room temperature, 30 min; GST-TFs on glutathione beads, 16-mer random dsDNA library, 0.1% formaldehyde crosslink after washing; high values mean tight binding
Details in all cases: protein: recombinant; tags: N-terminal GST; dsDNA, one strand shown

One assay has as its target T1, ERF (Homo sapiens, UniProt P50548 1-548).
T1 sequence: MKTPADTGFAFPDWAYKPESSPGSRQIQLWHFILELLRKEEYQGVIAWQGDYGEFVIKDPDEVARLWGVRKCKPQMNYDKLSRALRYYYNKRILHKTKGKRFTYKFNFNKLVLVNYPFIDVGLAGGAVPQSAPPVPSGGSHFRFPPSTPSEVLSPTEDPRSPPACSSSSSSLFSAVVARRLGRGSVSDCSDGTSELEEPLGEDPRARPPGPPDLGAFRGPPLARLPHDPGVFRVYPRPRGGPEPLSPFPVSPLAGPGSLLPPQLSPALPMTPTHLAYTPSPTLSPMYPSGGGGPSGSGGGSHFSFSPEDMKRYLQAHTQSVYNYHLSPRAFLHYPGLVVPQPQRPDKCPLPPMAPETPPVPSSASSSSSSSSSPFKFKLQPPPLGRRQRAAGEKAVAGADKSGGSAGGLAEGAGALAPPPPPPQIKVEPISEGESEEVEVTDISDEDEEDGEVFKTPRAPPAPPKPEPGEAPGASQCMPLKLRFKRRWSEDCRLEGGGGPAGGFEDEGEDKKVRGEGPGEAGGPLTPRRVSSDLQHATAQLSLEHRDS
Summed up:
(§1)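 Human transcription factors carrying a GST fusion were produced in yeast, bound to glutathione beads, tagged with DNA barcodes and pooled together with a tag-only sample. Each pool was held with 200 nmole of a random double-stranded 16-mer DNA library in Tris/NaCl/DTT/glycerol buffer for 30 min at room temperature, then washed, crosslinked in 0.1% formaldehyde, proximity-ligated with BsaI/T4 ligase (1 h, 37 °C), PCR-amplified and sequenced on an Illumina NextSeq500. Binding signal is the read frequency of each hexamer for a given factor divided by its frequency in the tag-only sample.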

Another assay has as its target T2, ETV3L (Homo sapiens, UniProt Q6ZN32 1-361).
T2 sequence: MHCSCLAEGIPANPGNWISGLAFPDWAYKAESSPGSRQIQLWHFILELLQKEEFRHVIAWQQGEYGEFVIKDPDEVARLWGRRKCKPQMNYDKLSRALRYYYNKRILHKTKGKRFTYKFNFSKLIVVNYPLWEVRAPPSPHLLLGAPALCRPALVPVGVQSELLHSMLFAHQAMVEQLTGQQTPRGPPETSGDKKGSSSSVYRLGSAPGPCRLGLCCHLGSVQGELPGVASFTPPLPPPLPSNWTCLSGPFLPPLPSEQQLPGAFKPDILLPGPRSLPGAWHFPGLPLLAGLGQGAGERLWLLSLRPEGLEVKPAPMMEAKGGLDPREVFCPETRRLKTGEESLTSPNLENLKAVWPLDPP
Summed up:
as §1

The next assay concerns the target T3, ETS2 (Homo sapiens, UniProt P15036 1-469).
T3 sequence: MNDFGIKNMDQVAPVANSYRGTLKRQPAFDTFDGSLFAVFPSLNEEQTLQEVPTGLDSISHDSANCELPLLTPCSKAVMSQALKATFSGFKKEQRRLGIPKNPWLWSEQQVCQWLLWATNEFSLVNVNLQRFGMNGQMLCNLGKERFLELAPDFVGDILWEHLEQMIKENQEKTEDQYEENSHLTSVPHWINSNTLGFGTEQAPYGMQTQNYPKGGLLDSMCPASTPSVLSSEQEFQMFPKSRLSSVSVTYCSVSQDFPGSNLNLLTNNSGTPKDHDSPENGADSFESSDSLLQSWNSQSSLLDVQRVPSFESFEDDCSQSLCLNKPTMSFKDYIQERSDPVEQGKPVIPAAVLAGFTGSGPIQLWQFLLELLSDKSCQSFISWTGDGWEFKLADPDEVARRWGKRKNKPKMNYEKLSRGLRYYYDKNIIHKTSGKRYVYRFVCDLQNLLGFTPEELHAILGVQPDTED
Summed up:
as §1

The target in another assay is T4, SPDEF (Homo sapiens, UniProt O95238 1-335).
T4 sequence: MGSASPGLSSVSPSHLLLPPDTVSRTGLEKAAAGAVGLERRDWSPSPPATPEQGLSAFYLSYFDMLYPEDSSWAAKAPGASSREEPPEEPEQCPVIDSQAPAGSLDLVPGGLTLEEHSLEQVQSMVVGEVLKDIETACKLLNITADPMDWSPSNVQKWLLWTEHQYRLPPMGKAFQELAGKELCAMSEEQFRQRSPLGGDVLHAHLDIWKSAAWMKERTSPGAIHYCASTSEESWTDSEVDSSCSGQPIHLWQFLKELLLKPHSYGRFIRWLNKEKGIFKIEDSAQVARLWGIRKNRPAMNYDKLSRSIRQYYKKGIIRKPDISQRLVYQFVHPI
Put shortly: as §1

The target of a further assay is T5, ETV7 (Homo sapiens, UniProt Q9Y603 1-341).
T5 sequence: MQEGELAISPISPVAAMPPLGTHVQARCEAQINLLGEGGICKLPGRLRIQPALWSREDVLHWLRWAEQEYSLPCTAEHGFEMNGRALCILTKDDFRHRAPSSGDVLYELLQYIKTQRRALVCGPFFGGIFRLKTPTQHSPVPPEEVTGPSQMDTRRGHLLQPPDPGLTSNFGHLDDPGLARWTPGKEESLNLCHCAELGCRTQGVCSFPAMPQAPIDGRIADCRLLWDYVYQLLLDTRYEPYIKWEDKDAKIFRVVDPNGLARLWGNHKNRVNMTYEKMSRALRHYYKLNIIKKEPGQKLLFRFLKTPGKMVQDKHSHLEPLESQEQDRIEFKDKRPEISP
Put shortly:
as §1

The target of another assay is T6, ELF5 (Homo sapiens, UniProt Q9UKW6-2 1-255).
T6 sequence: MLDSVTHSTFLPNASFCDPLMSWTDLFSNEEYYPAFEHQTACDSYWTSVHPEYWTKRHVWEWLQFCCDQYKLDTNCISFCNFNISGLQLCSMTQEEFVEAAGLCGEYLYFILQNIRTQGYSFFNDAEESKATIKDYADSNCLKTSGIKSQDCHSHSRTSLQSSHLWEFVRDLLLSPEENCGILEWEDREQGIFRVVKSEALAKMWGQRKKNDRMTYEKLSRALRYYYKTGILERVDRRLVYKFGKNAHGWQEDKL
Summed up:
as §1

The target of the next assay is T7, ETV3 (Homo sapiens, UniProt P41162-2 1-143).
T7 sequence: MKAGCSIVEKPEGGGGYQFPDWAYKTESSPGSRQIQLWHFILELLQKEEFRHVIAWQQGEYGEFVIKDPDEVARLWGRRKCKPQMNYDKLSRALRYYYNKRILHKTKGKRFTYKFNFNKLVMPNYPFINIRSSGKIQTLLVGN
Put shortly:
as §1

For another assay, the target named is ETV6 (Homo sapiens, UniProt P41212 1-452). Put shortly: as §1
ETV6, sequence (P41212 whole entry): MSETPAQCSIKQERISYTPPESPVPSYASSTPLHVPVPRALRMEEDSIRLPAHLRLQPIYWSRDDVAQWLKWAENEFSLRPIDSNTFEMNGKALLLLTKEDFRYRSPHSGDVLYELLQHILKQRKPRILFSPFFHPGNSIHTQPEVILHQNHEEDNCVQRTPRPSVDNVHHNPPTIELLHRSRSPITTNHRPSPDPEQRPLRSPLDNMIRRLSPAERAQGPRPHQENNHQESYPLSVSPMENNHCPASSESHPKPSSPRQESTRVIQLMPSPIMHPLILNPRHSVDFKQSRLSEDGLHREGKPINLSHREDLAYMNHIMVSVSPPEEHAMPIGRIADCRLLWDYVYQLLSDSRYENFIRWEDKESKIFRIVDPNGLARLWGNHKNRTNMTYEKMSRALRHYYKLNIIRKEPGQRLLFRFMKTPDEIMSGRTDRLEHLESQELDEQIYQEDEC

Consider GATCTC, for which the binding signal in the assay with ERF was 1.22 fold enrichment (6-mer frequency, TF over GST control); with ETV3L, 1.25 fold enrichment (6-mer frequency, TF over GST control); with ETS2, 1.31 fold enrichment (6-mer frequency, TF over GST control); in the assay with SPDEF, 1.42 fold enrichment (6-mer frequency, TF over GST control); with ETV7, 1.29 fold enrichment (6-mer frequency, TF over GST control); with ELF5, 1.21 fold enrichment (6-mer frequency, TF over GST control). Besides, the binding signal was 1.29 fold enrichment (6-mer frequency, TF over GST control) in the assay with ETV3 and 1.15 fold enrichment (6-mer frequency, TF over GST control) with ETV6.
On to TTCACT, for which the binding signal was 1.42 fold enrichment (6-mer frequency, TF over GST control) with ERF; 1.4 fold enrichment (6-mer frequency, TF over GST control) with ETV3L; 1.41 fold enrichment (6-mer frequency, TF over GST control) with ETS2; 1.32 fold enrichment (6-mer frequency, TF over GST control) with SPDEF; 1.36 fold enrichment (6-mer frequency, TF over GST control) with ETV7; 1.32 fold enrichment (6-mer frequency, TF over GST control) in the assay with ELF5. Further, the binding signal was 1.3 fold enrichment (6-mer frequency, TF over GST control) in the assay with ETV3 and 1.23 fold enrichment (6-mer frequency, TF over GST control) with ETV6.
Turning to TCTAAA, the binding signal with ERF was 1.17 fold enrichment (6-mer frequency, TF over GST control); with ETV3L it was 1.18 fold enrichment (6-mer frequency, TF over GST control); with ETS2 it was 1.21 fold enrichment (6-mer frequency, TF over GST control); with SPDEF it was 1.21 fold enrichment (6-mer frequency, TF over GST control); in the assay with ETV7, 1.18 fold enrichment (6-mer frequency, TF over GST control); with ELF5, 1.16 fold enrichment (6-mer frequency, TF over GST control). The binding signal with ETV3 is 1.28 fold enrichment (6-mer frequency, TF over GST control); with ETV6 it was 1.12 fold enrichment (6-mer frequency, TF over GST control).
Turning to CCACTA, the binding signal with ERF was 1.11 fold enrichment (6-mer frequency, TF over GST control); in the assay with ETV3L it was 1.13 fold enrichment (6-mer frequency, TF over GST control); with ETS2 it was 1.14 fold enrichment (6-mer frequency, TF over GST control); with SPDEF it was 1.09 fold enrichment (6-mer frequency, TF over GST control); with ETV7, 1.04 fold enrichment (6-mer frequency, TF over GST control); in the assay with ELF5, 1.06 fold enrichment (6-mer frequency, TF over GST control). Further, the binding signal with ETV3 was 1.03 fold enrichment (6-mer frequency, TF over GST control); in the assay with ETV6 it was 1.07 fold enrichment (6-mer frequency, TF over GST control).
For the sequence ATTGGT, the binding signal with ERF is 1.21 fold enrichment (6-mer frequency, TF over GST control); in the assay with ETV3L, 1.24 fold enrichment (6-mer frequency, TF over GST control); with ETS2, 1.34 fold enrichment (6-mer frequency, TF over GST control); with SPDEF it was 1.26 fold enrichment (6-mer frequency, TF over GST control); with ETV7 it was 1.27 fold enrichment (6-mer frequency, TF over GST control); with ELF5, 1.19 fold enrichment (6-mer frequency, TF over GST control). The binding signal is 1.24 fold enrichment (6-mer frequency, TF over GST control) with ETV3 and 1.13 fold enrichment (6-mer frequency, TF over GST control) with ETV6.
For AAAAAG, the binding signal in the assay with ERF is 1.22 fold enrichment (6-mer frequency, TF over GST control); in the assay with ETV3L, 1.26 fold enrichment (6-mer frequency, TF over GST control); with ETS2, 1.23 fold enrichment (6-mer frequency, TF over GST control); with SPDEF, 1.18 fold enrichment (6-mer frequency, TF over GST control); with ETV7, 1.32 fold enrichment (6-mer frequency, TF over GST control); with ELF5, 1.24 fold enrichment (6-mer frequency, TF over GST control). The binding signal in the assay with ETV3 is 1.23 fold enrichment (6-mer frequency, TF over GST control); with ETV6, 1.21 fold enrichment (6-mer frequency, TF over GST control).
ATACAA: the binding signal with ERF was 1.15 fold enrichment (6-mer frequency, TF over GST control); in the assay with ETV3L, 1.12 fold enrichment (6-mer frequency, TF over GST control); with ETS2, 1.19 fold enrichment (6-mer frequency, TF over GST control); with SPDEF, 1.14 fold enrichment (6-mer frequency, TF over GST control); with ETV7, 1.14 fold enrichment (6-mer frequency, TF over GST control); in the assay with ELF5, 1.08 fold enrichment (6-mer frequency, TF over GST control). The binding signal with ETV3 was 1.08 fold enrichment (6-mer frequency, TF over GST control); with ETV6, 1.12 fold enrichment (6-mer frequency, TF over GST control).
For the sequence CTTGCG, the binding signal with ERF is 1.41 fold enrichment (6-mer frequency, TF over GST control); with ETV3L it was 1.39 fold enrichment (6-mer frequency, TF over GST control); with ETS2 it was 1.28 fold enrichment (6-mer frequency, TF over GST control); in the assay with SPDEF it was 1.25 fold enrichment (6-mer frequency, TF over GST control); in the assay with ETV7 it was 1.3 fold enrichment (6-mer frequency, TF over GST control); in the assay with ELF5, 1.28 fold enrichment (6-mer frequency, TF over GST control). Besides, the binding signal with ETV3 was 1.42 fold enrichment (6-mer frequency, TF over GST control); with ETV6 it was 1.37 fold enrichment (6-mer frequency, TF over GST control).

Source of the values: article PMC7862700, “An all-to-all approach to the identification of sequence-specific readers for epigenetic DNA modifications on cytosine”.
